Data on nine molecules can be found in PubChem BioAssay (NCATS).

Test [1] addresses Glucocorticoid receptor (Homo sapiens) (UniProt P04150). Put plainly: qHTS assay for small molecule antagonists of glucocorticoid receptor signaling (AID 588533; active = well fitted inhibition curve with a large enough effect in the signal ratio, with a control signal flat, not every such curve was filed as active; the % refers to the signal ratio;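 note: cells stimulated with 2 nM dexamethasone as agonist; % is set by controls: 0 for no effect and ±100 for the full control effect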). An outline of the steps:
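Antagonist-mode qHTS: compound titrations added to GRE-bla HeLa cells, then dexamethasone 2 nM final; 18 h, 37 C. CCF4 FRET fluorescence normalized to dexamethasone and DMSO; IC50 from Hill fit.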
For orientation: qHTS replaces the single test concentration by a dilution series.

Test [2] concerns the target Peroxisome proliferator-activated receptor gamma (Homo sapiens) (UniProt P37231). Description: qHTS assay for small molecule agonists of peroxisome proliferator-activated receptor gamma signaling (AID 588536; active = well fitted curve in the direction sought with a large enough effect in the signal ratio, with a control signal flat, not every such curve was filed as active; the % refers to the signal ratio;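 note: 0% = DMSO basal wells and 100% = rosiglitazone at 2 µM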). An outline of the steps:
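HEK293 UAS-bla reporter line, 1% charcoal/dextran FBS; titration, 16 h, 37 C; CCF4 loading 2 h RT; fluorescence 460/530 nm. Normalized to rosiglitazone 2 uM = 100%, DMSO = 0%.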

For test [3] the target is unchanged. Description: qHTS assay for small molecule antagonists of peroxisome proliferator-activated receptor gamma signaling (AID 588537; active = well fitted inhibition curve with a large enough effect in the signal ratio, with a control signal flat, not every such curve was filed as active; the % refers to the signal ratio;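 note: reporter cells co-stimulated with 50 nM rosiglitazone agonist during compound treatment; % of control where 0% means no effect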). An outline of the steps:
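We seeded GeneBLAzer HEK293 reporter cells at 3000 per well, allowed 6-6.5 h attachment at 37 C, then co-treated with test compound titrations and 50 nM rosiglitazone overnight (16 h). Inhibition was quantified from 460/530 nm emission ratios.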

Test [4] has as its target Vitamin D3 receptor (Homo sapiens) (UniProt P11473). Description: qHTS assay for small molecule antagonists of vitamin D receptor signaling (AID 588541).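 Note: receptor activated by calcitriol during compound treatment; series mostly up to about 77 µM; % is set by controls: 0 for no effect and ±100 for the full control effect.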 An outline of the steps:
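VDR-UAS-bla HEK293T cells (2000/well, 2% charcoal-stripped FBS) were treated with titrated compounds plus 1-alpha,25-dihydroxyvitamin D3 (50 nM or 3 nM final) for 16 h at 37 C. CCF4 beta-lactamase fluorescence was read; Hill fits gave IC50.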

The target is the same in test [5]. Description: qHTS assay for small molecule agonists of vitamin D receptor signaling (AID 588543).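 Note: 0% = DMSO basal and 100% = reference agonist control.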 A digest of the protocol: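 Measured: β-lactamase reporter activity (CCF4, 405 nm excitation, 460/530 nm emission) in HEK293T VDR-UAS-bla cells after 16 h compound exposure at 37 °C. Normalization against 50 nM 1α,25-dihydroxyvitamin D3 and DMSO; Hill-fit EC50.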
Test [6] can be described thus: qHTS assay for small molecule agonists of retinoid X receptor alpha signaling (AID 588544).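 For activation: 0% = DMSO basal wells and 100% = reference agonist.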 The settings on record: HEK293T RXRa-UAS-bla, beta-lactamase reporter, 18 h; 530 nm emission.
Test [7] deals with Retinoic acid receptor RXR-alpha (Homo sapiens) (UniProt P19793). The description is as above.
Retinoic acid receptor RXR-alpha (Homo sapiens), sequence (P19793 whole entry, looked up): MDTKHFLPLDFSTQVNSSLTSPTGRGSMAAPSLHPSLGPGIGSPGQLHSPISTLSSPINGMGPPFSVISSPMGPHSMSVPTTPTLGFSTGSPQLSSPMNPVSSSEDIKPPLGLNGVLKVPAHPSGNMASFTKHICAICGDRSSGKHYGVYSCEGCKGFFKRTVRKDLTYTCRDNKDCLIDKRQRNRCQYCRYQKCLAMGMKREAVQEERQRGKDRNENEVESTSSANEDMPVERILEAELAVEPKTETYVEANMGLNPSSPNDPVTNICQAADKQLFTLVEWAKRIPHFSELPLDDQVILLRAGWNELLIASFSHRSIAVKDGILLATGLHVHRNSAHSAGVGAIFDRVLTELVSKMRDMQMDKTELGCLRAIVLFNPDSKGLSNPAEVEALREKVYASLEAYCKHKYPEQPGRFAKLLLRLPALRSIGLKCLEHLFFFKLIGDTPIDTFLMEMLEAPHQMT
The target of test [8] is Thyroid hormone receptor beta (Homo sapiens) (UniProt P10828). Description: qHTS assay for small molecule agonists of thyroid hormone receptor beta signaling (AID 588545).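 Note: 0% = DMSO only and 100% = 10 nM T3.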 An outline of the steps: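 Efficacy and EC50 values derive from Hill fits of qHTS titration data, normalized to 10 nM T3 and DMSO-only wells. HEK 293 reporter cells were stimulated for 18 hrs at 37 C, with beta-lactamase activity measured by CCF4 fluorescence.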
Thyroid hormone receptor beta (Homo sapiens), sequence (P10828 whole entry, looked up): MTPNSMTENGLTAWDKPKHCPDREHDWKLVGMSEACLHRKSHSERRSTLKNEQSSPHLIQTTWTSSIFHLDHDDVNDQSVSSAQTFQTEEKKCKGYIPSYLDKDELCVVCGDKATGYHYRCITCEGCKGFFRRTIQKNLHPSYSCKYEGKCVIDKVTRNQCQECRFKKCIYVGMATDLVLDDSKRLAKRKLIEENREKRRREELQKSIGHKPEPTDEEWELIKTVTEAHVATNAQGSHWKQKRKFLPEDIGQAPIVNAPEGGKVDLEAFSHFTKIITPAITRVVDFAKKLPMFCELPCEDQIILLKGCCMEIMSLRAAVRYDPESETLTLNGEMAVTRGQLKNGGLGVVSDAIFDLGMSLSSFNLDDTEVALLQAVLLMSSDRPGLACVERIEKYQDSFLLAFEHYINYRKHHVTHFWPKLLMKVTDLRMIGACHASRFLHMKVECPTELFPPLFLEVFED

Test [9] in a line: qHTS assay for small molecule antagonists of retinoid X receptor alpha signaling (AID 588546; active = well fitted inhibition curve with a large enough effect in the signal ratio, with a control signal flat, not every such curve was filed as active; the % refers to the signal ratio;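 note: cells stimulated with 9-cis-retinoic acid as agonist; % is set by controls: 0 for no effect and ±100 for the full control effect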). Particulars: HEK293T RXRa-UAS-bla, beta-lactamase ratio, antagonist mode; measured here: W530 green channel, cytotoxicity proxy. An outline of the steps: (§1)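 Beta-lactamase reporter inhibition, read as CCF4 fluorescence ratio (ex 405, em 460/530 nm) after 2 h at RT. HEK293T UAS-bla cells, 2500/well, were stimulated with 9-cis-RA at 500 or 100 nM final alongside test compound for 18 h at 37 C.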

For test [10], the target named is Retinoic acid receptor RXR-alpha (Homo sapiens) (UniProt P19793). The test is described as above. Particulars: HEK293T RXRa-UAS-bla, beta-lactamase ratio, antagonist mode. A digest of the protocol: as §1
For test [11], the target named is Thyroid hormone receptor beta (Homo sapiens) (UniProt P10828). Description: qHTS assay for small molecule antagonists of thyroid hormone receptor beta signaling (AID 588547; active = well fitted inhibition curve with a large enough effect in the signal ratio, with a control signal flat, not every such curve was filed as active; the % refers to the signal ratio;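 note: cells stimulated with 0.4 nM T3 agonist during compound exposure; series mostly up to about 77 µM; % is set by controls: 0 for no effect and ±100 for the full control effect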). Particulars: TR-UAS-bla HEK293, beta-lactamase ratio, antagonist mode, 18 h. An outline of the steps:
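TR-UAS-bla GripTite HEK293 cells in 2% charcoal/dextran FBS medium were preincubated 4 h at 37 C, given compound (0.59 nM to 92 uM) plus 0.4 nM T3 (final) for 18 h, then CCF4 for 2 h at RT; Hill fit gave IC50.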

In test [12] the target is Voltage-gated inwardly rectifying potassium channel KCNH2 (Homo sapiens) (UniProt Q12809). Description: qHTS Assay for Small Molecule Inhibitors of the Human hERG Channel Activity (AID 588834; active = well fitted inhibition curve with a large enough effect;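 note: top concentration of the series differs between compounds; % is set by controls: 0 for no effect and ±100 for the full control effect; lower thallium flux fluorescence means stronger hERG block; nearly all actives have a fitted effect of over 50% in size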). A digest of the protocol: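 Blockade is seen as reduced FluxOR thallium-flux fluorescence in U2OS cells expressing hERG from a BacMam construct, in Opti-MEM with 2% FCS. Concentration-response data fitted to the Hill equation for AC50.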
Voltage-gated inwardly rectifying potassium channel KCNH2 (Homo sapiens), sequence (Q12809 whole entry, looked up): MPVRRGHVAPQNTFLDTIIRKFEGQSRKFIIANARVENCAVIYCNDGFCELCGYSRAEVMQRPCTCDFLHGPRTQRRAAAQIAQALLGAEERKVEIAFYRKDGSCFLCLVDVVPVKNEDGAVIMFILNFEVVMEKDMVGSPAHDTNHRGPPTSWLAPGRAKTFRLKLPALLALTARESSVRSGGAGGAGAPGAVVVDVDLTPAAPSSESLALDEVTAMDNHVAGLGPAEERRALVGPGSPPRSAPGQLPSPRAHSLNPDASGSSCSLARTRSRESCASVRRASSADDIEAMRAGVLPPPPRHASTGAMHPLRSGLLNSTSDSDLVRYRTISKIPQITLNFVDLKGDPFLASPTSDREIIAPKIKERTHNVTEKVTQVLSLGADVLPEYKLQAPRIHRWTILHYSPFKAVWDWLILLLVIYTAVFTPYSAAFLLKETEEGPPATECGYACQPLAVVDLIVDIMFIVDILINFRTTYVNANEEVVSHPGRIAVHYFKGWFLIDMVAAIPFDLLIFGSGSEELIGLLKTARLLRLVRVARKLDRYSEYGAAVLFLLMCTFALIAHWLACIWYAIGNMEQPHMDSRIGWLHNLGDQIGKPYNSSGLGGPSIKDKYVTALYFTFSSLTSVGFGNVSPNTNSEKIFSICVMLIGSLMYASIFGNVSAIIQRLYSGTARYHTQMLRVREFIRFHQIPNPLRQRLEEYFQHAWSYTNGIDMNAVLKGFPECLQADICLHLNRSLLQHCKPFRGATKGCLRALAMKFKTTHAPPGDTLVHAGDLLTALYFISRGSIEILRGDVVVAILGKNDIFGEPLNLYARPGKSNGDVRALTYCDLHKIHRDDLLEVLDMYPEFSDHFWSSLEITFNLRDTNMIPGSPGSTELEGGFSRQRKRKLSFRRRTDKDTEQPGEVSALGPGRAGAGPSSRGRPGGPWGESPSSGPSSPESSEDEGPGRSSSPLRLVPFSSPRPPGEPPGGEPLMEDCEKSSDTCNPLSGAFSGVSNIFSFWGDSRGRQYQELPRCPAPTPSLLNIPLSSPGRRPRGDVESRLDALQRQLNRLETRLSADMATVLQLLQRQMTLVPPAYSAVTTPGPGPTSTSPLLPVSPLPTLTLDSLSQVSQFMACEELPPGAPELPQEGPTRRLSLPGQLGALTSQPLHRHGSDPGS

Test [13] is described as follows: qHTS assay for small molecule activators of the nuclear factor-kappa B (NF-kB) signaling pathway (AID 651749; active = well fitted activation curve with a large enough effect in the signal ratio; the % refers to the signal ratio; note: series mostly up to about 77 µM; % of control where 0% means no effect). The settings on record: NF-kB-bla ME-180 cells, beta-lactamase FRET ratio, 16 h; stronger effect = higher value. A digest of the protocol:
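Screening used 2,000 ME-180 reporter cells per well exposed to pinned compound (23 nL) or DMSO; after 16 hr at 37C, beta-lactamase expression under NF-kB control was assessed through FRET.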

Test [14] can be described thus: qHTS assay for small molecule antagonists of peroxisome proliferator-activated receptor delta signaling (AID 588535; active = well fitted inhibition curve with a large enough effect in the signal ratio, with a control signal flat, not every such curve was filed as active; the % refers to the signal ratio;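 for max response: cells co-treated with a PPAR-delta agonist as stimulator during compound exposure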). The settings on record: HEK293T PPARd-UAS-bla, beta-lactamase FRET ratio, 18 h; 460 nm channel. A digest of the protocol: (§2)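 Reporter: UAS-bla under PPAR-delta response element, HEK293T host. Medium: 2% charcoal/dextran FBS. Dosing: titration, 18 hrs, 37 C. Detection: CCF4, 2 hrs RT, 405 ex/460 and 530 em.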

Test [15] addresses Peroxisome proliferator-activated receptor delta (Homo sapiens) (UniProt Q03181). The description is as above. An outline of the steps:
as §2

The nature of test [16]: qHTS assay for small molecule activators of the p53 signaling pathway (AID 651743; active = well fitted activation curve with a large enough effect in the signal ratio, not every such curve was filed as active; the % refers to the signal ratio; note: series mostly up to about 92 µM; % of control where 0% means no effect). Particulars: HCT-116 p53RE-bla, beta-lactamase FRET ratio, 16 h; stronger effect = higher value. An outline of the steps: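 Cell-based beta-lactamase reporter (p53 response elements, HCT-116 background). After a 5-hour preincubation, cells received compound for 16 hours at 37 C; substrate development ran 2 hours at room temperature.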

A short description of test [17]: qHTS assay for small molecule agonists of the antioxidant response element (ARE) signaling pathway (AID 651741; active = well fitted activation curve with a large enough effect in the signal ratio; the % refers to the signal ratio; note: potency is the fitted concentration of half-maximal effect; for activation: % of control where 0% means no effect). An outline of the steps:
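Compounds in DMSO are pinned onto HepG2 ARE-bla cells (2,000/well) that were preincubated 5 h; plates stay 16 h at 37 C, then beta-lactamase activity is detected with LiveBLAzer B/G substrate by fluorescence.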

The target of test [18] is Glucocorticoid receptor (Homo sapiens) (UniProt P04150). Description: qHTS assay for small molecule agonists of glucocorticoid receptor signaling (AID 588532; active = well fitted curve in the direction sought with a large enough effect in the signal ratio, with a control signal flat; the % refers to the signal ratio;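 note: 100% = dexamethasone at 0.1 µM and 0% = DMSO only wells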). The settings on record: HeLa MMTV-bla, beta-lactamase ratio, agonist, 18 h; stronger effect = higher value; percent of dexamethasone control, DMSO zero. An outline of the steps:
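MMTV-bla HeLa, beta-lactamase reporter; medium with 1% charcoal/dextran-stripped FBS; cpds up to 92 uM, 18 h, 37 C; CCF4 readout 460/530 nm; Hill fit → EC50, efficacy vs 0.1 uM dexamethasone = 100%.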

Records with an inconclusive call do not appear. Activity calls are given as the source filed them. Unless noted, calls come from the whole dose curve.

Glucocorticoid receptor (Homo sapiens), sequence (P04150 whole entry, looked up): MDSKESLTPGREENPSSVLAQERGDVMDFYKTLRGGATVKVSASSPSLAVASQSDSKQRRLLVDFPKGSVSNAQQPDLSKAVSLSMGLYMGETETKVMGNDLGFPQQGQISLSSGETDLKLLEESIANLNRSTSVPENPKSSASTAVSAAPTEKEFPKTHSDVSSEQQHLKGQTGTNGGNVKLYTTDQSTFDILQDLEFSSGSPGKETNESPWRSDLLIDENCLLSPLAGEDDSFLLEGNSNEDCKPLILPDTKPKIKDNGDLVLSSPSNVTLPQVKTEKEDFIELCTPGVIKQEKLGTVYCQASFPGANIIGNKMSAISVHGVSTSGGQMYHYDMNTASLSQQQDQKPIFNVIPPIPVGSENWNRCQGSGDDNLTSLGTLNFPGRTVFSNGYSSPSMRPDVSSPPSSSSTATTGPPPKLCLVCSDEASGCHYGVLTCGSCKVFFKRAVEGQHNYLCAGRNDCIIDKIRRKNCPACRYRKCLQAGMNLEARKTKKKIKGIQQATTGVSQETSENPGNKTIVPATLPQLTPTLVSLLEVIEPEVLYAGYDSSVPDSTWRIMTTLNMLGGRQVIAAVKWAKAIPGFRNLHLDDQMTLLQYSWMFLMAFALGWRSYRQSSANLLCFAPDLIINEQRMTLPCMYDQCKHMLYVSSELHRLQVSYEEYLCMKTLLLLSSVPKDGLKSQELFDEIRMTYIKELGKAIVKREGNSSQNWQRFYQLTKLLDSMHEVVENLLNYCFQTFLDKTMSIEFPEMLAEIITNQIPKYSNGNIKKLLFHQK
Peroxisome proliferator-activated receptor gamma (Homo sapiens), sequence (P37231 whole entry, looked up): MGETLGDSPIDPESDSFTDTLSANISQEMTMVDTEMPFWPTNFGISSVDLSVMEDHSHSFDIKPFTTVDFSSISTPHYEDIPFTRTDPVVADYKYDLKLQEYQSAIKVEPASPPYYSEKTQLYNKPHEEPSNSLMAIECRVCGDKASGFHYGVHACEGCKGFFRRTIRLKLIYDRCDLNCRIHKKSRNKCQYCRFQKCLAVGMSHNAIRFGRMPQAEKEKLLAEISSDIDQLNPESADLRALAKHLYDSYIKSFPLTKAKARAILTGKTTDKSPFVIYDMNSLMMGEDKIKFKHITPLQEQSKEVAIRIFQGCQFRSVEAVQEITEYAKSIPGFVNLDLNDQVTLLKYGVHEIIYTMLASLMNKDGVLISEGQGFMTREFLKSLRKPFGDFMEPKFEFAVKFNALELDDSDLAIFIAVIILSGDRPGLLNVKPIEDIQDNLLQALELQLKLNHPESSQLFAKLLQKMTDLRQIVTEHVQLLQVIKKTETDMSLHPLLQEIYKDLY
Vitamin D3 receptor (Homo sapiens), sequence (P11473 whole entry, looked up): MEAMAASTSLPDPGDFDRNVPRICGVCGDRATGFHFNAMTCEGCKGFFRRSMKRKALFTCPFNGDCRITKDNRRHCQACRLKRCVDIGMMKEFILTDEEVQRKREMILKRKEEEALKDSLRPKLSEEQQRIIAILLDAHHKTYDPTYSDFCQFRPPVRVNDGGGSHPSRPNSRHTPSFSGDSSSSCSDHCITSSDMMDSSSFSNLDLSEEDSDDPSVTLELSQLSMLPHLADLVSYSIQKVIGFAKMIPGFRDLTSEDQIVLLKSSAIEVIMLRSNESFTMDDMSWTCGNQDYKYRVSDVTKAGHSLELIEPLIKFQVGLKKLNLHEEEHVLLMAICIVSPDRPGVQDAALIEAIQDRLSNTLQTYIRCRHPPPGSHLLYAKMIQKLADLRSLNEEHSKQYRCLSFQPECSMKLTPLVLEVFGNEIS
Peroxisome proliferator-activated receptor delta (Homo sapiens), sequence (Q03181 whole entry, looked up): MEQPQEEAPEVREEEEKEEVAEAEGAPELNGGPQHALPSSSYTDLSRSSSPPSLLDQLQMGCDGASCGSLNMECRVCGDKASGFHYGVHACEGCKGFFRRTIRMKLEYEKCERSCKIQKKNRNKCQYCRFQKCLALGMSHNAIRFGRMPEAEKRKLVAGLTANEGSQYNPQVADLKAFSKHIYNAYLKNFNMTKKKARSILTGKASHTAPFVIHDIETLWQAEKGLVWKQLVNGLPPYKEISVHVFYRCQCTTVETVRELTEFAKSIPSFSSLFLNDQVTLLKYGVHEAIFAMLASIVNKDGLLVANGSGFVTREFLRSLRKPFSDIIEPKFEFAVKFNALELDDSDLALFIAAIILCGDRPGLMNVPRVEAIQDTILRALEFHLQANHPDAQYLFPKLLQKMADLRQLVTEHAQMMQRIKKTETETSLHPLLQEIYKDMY

For the molecule `OC/C(Br)=C(\Br)CO`, the call in [1], in [2], in test [3], in test [4], in test [5] and in test [7] was inactive. In [8], the outcome was inactive. Besides, the max response was -4.05% in test [6], -2.68% in test [9] and -0.311% (inactive) in test [10]. In addition, in test [11], the activity change % (negative = inhibition) was -11.8% (inactive). In addition, the Potency entry in test [12] was “inactive”. In addition, the activation in test [13] is 0.22% (inactive).
As to `c1ccc2n[nH]nc2c1`, the outcome in [1], in test [2], in test [7] and in test [8] was inactive. The max response in [14] is -32.1%; in [6] it was -15.8%; in test [9], -16.6%; in [10], -7.97% (inactive). Besides, the Potency result in [15] and in test [12] was “inactive” each time. The results for the activation in test [16] and in [13] were -4.32% (inactive) and 1% (inactive), respectively.
On to `c1ccc2c(c1)Oc1ccccc1S2`, for which the molecule was called inactive in [1], in test [5], in test [7] and in test [8]. Besides, the max response in test [14] was 19.7%; in test [6], -9.36%; in test [9] it was -7.12%; in test [10] it was 5.17% (inactive). For the same molecule, the Potency result in [15] and in test [17] was “inactive” each time. For the same molecule, the activity change % (negative = inhibition) in test [11] was -3.93% (inactive). The activation is 0.189% (inactive) in test [16] and -0.203% (inactive) in test [13].
Regarding `C=C(C)C(=O)OCC(C)O` (centres undefined), the activation in test [18] is -4.2% (inactive). For the same molecule, the max response in test [14] was 24.5%; in test [6] it was -4.4%; in test [9] it was -2%; in [10] it was 5.46% (inactive). Besides, the Potency entry in test [15], in test [12] and in test [17] was “inactive” throughout. In addition, the result in test [4], in test [5], in [7] and in [8] was inactive. Further, the activity change % (negative = inhibition) in test [11] is 11.2% (inactive).
As to `Cc1cccc(C)c1`, the result in test [1], in test [2], in test [3], in test [4], in test [5] and in test [7] was inactive. For the same molecule, the max response in test [14] was -14.1%; in test [6], -8.44%; in test [9], -8.63%; in test [10], -1.87% (inactive). Besides, the Potency entry in test [15] and in test [12] was “inactive” each time. Moreover, in [11], the activity change % (negative = inhibition) is 21.6% (inactive).
For `ON=C1CCCCC1`, the call in test [1], in [2], in [3], in [4], in test [5] and in [7] was inactive. The molecule was called inactive in test [8]. The max response in test [14] is -2.32%; in [6], -11.2%; in [9] it was 5.82%; in test [10] it was 4.41% (inactive). For the same molecule, the Potency result in [15] is “inactive”. Moreover, the activity change % (negative = inhibition) in [11] was 8.44% (inactive). For the same molecule, the activation in test [16] was -1.24% (inactive); in [13], -0.0489% (inactive).
In the case of `Nc1ccccc1[N+](=O)[O-]`, the molecule was called inactive in test [1], in test [2], in [3] and in test [7]. Besides, the max response is 35.9% in test [14], -4.62% in test [6], 1.56% in [9] and -0.391% (inactive) in [10]. Moreover, the Potency entry in test [15], in test [12] and in test [17] was “inactive” throughout. In addition, the activity change % (negative = inhibition) in test [11] is -6.45% (inactive). Also, the activation is -3.02% (inactive) in [16] and 0.892% (inactive) in test [13].
Turning to `O=Cc1ccc(C(=O)O)cc1`, the figures for the activation in test [18] and in [16] were 3.49% (inactive) and -2.17% (inactive), respectively. The molecule was called inactive in [2], in test [7] and in [8]. For the same molecule, the max response in test [6] is 15.4%; in test [9], -11.2%; in test [10], 34.5% (inactive). Further, the activity change % (negative = inhibition) in [11] was 7.45% (inactive). Further, in test [12], the Potency entry is “inactive”.
On to `CC1=C(/C=C/C(C)=C/C=C/C(C)=C\C=O)C(C)(C)CCC1`, for which the activation in test [18] is 1.42% (inactive); in [16], 8.65% (inactive); in [13], -1.57% (inactive). In addition, the result in test [4] and in test [5] was inactive. For the same molecule, the Potency in [17] was 37.6 µM (active).
